HT1080 IDH1KD tx – HT-1080 IDH1 knockdown cell toxicity (counter line). HT-1080 IDH1 knockdown viability, ATP luminescence, 48 h. Potency, µM (titrated, usually from 46.1 µM), without a hit: top-dose activity, negative = toxicity, most hits filed as cytotoxic. hit rate 2% among 360,000. AID 686971;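 note: 0% = DMSO wells and -100% = cell-free medium wells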
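After a 2 h attachment period, IDH1KD HT-1080 cells took pin-transferred compound for 48 h at 37 °C; ATP-based luminescence after 10 min room-temperature reagent incubation reported viability.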
TDP1 cell noCPT – qHTS for Inhibitors of human tyrosyl-DNA phosphodiesterase 1 (TDP1): qHTS in cells in absence of CPT; DT40 Tdp1-/- hTDP1 cells, no CPT, ATP luminescence, 48 h; Potency, µM (highest dose often 46.2 µM), for inactives: at the highest dose activity change, negative = growth inhibition, most hits filed as inhibitors; hit rate 15% among 420,000; AID 686978, 2013; note: % is set by controls: 0 for no effect and ±100 for the full control effect; nearly all actives have a fitted effect of over 55% in size
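Luminescent ATP content (CellTiter-Glo) served as the growth readout. Knockout chicken DT40 cells expressing human TDP1 were exposed to compounds without camptothecin for a minimum 48 hr at 37 °C.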
HT1080NT lethal – kills 2HG-producing HT-1080-NT fibrosarcoma cells; HT-1080-NT fibrosarcoma viability, CellTiter-Glo ATP luminescence, 48 h; Potency, µM (top dose mostly 46.1 µM), inactives show top-dose activity, negative = less viability, most hits filed as cytotoxic; hit rate 1.6% among 360,000; AID 686970;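 note: NT is the 2HG producing partner of a matched IDH1 knockdown line; 0% = DMSO-treated cells and -100% = media-only wells without cells; nearly all actives have a fitted effect of over 55% in size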
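Viability of the 2HG-overproducing fibrosarcoma line after 48 hours of compound exposure at 37 degrees C was determined by luminescence with CellTiter-Glo, and concentration-effect curves were then fitted and categorized.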
HepG2 tox – HepG2 cytotoxicity, counter-screen for TGF-b inhibitors; HepG2 CAGA-GFP viability, ATP luminescence, 18 h; Potency, µM (top dose mostly 46.1 µM), without a hit: top-dose activity change, negative = cytotoxicity, most hits filed as cytotoxic; hit rate 0.76% among 410,000; AID 588856
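CellTiter-Glo luminescence gave cytotoxicity after 18 hours at 37 degrees C. The cells were HepG2 CAGA-GFP in 1% FBS DMEM, stimulated with 500 pg/mL TGF-beta after compound addition. %Activity was normalised to no-cell wells (complete cell-killing) and DMSO (no toxicity), and curves were fitted and classified.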
TGFb SMAD3 inh – blocks TGF-b signaling; HepG2 CAGA-GFP TGF-b/SMAD3 reporter, GFP fluorescence, 18 h; TGF-beta stimulated, 500 pg/mL final; Potency, µM (titrated, usually from 46.1 µM), for the others: top-dose activity, negative = inhibition, usual class: inhibitors; hit rate 1.2% among 410,000; note: % is set by controls: 0 for no effect and ±100 for the full control effect; nearly all actives have a fitted effect of over 65% in size
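HEPG2 CAGA-GFP, 1000 cells/well; 2 h settle, 37 C; cpd via pin tool; TGF-b 500 pg/mL final; 18 h, 37 C; GFP imaging ex488/em500-530; %Activity normalised to -TGF-b and +DMSO controls; CRC fit, curve class.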
TDP1 cell CPT – growth inhibition of DT40 Tdp1-/-;hTDP1 cells with camptothecin (screen for TDP1 inhibitors). chicken DT40 Tdp1-/-;hTDP1 cells + 20 nM CPT, ATP luminescence, 48 h. Potency, µM (highest dose often 46.2 µM), inactives show at the highest dose activity change, negative = growth inhibition, actives largely listed as inhibitors. hit rate 12% among 420,000. AID 686979; note: % is set by controls: 0 for no effect and ±100 for the full control effect; nearly all actives have a fitted effect of over 55% in size
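Chicken DT40 Tdp1-/- cells complemented with human TDP1, 400 cells/well, exposed to compounds plus 20 nM camptothecin for at least 48 h at 37 C; viability read as ATP content by CellTiter-Glo luminescence.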
An asterisk follows results filed as active; ? = inconclusive; nt = no result shown; [ ] = dose if it differs, or a comment. Most compounds without a hit are left out; they make up all but 17% or so of the library. Calls come from the whole dose curve; as a rule, active = well fitted curve in the direction sought with a large enough effect; inconclusive = small, poorly fitted or top-dose-only effect, or another doubt; inactive = no such curve, though single readings can be large; an effect the other way counts as inactive or inconclusive. Potency is the fitted concentration of half-maximal effect.

SMILES | HT1080 IDH1KD tx | TDP1 cell noCPT | HT1080NT lethal | HepG2 tox | TGFb SMAD3 inh | TDP1 cell CPT
Cc1ccc(S(=O)(=O)NCCC(=O)N2CCN(C/C=C/c3ccccc3)CC2)cc1 | -12.4% | 14.6µM* | -4.2% | -19.2% | ? | ?
CCN(CC)C(=O)c1ccc2c(c1)N(Cc1ccc(C(F)(F)F)cc1)C(=O)c1ccccc1S2 | nt | 18.4µM* | nt | -45.9% | ? | 16.4µM*
CCN(CC)CCC(c1ccc2c(c1)OCO2)c1c(OC)cc(OC)c2ccc(=O)oc12 (stereo unspecified) | -0.2% | 18.4µM* | -2.8% | -15.7% | -0.1% | 13µM*
COC(=O)NC1CCC(NC(=O)OC)CC1 (stereo unspecified) | 15.8% | 6.5% | 9.1% | -19.8% | -17.0% | -29.5%
O=C(NCC(c1ccc(F)cc1)N1CCOCC1)c1ccc(OCc2ccccc2)cc1 (stereo unspecified) | 2.5% | 20.6µM* | 0.0% | -28.4% | -27.7% | 18.4µM*
O=C(CN1CCOCC1)N(c1ccccc1)c1ccc2ccccc2c1 | 4.5% | ? | 3.0% | -1.0% | 37.5% | -18.6%
Cc1ccc(Sc2ccc(N3CCC(C(=O)Nc4ccc(Cl)cc4)CC3)nn2)cc1 | nt | 18.4µM* | nt | -4.8% | -0.4% | 14.6µM*
Cc1nnc(NC(=O)C2CC(=O)N(C(C)c3ccccc3)C2)s1 (stereo unspecified) | 3.8% | 12.2% | -1.6% | 5.3% | -8.6% | -6.9%
CC(NC(=O)COC(=O)/C(=C/c1cccs1)c1cccs1)c1ccccc1 (stereo unspecified) | -7.4% | 18.4µM* | -3.0% | -25.9% | ? | ?
COc1ccccc1C(=O)Nc1ccc(C(=O)/C=C/c2cccs2)cc1 | -18.5% | 18.4µM* | -21.8% | -9.4% | ? | ?
Cc1ccc(C(=O)C(c2ccccc2)N2Cc3ccccc3C2=N)cc1 (stereo unspecified) | ? | 8.2µM* | ? | -53.3% | ? | 10.3µM*
C[n+]1ccccc1COc1ccc(C(C)(C)C)cc1 | -22.5% | 2.31µM* | -10.1% | 0.7% | 7.7% | 2.06µM*
CCOC(=O)Cn1nnnc1CN(Cc1cccs1)Cc1cc2cc(C)cc(C)c2[nH]c1=O | -4.3% | 14.6µM* | 9.9% | -24.6% | ? | 20.6µM*
Cc1cc(C)nc(-n2nc(C)cc2NC(=O)CN2CCCC2)n1 | 1.3% | -4.1% | 14.6% | -1.7% | -12.8% | -2.3%
Cc1ccc(NC(=O)CSc2nc(-c3cccs3)nc3cc(=O)[nH]n23)cc1 | nt | 1.9% | nt | -0.5% | -3.0% | 3.2%
CC(C)(C)c1ccc(C(=O)NC2CCS(=O)(=O)C2)cc1 (stereo unspecified) | 1.1% | -16.1% | -1.8% | 5.4% | -11.7% | 6.1%
CCOc1ccc(S(=O)(=O)Nc2nc3ccccc3nc2Nc2ccc(OC)cc2)cc1 | nt | -29.4% | nt | -17.2% | -0.9% | -8.0%
Cc1cc(C(=O)NCc2nnc3n2CCN(Cc2ccc4c(c2)Cc2ccccc2-4)CC3)c(C)o1 | nt | 16.4µM* | nt | nt | nt | ?
CCOc1ccccc1N1CCN(C(=O)c2cc3ccccc3cc2OC)CC1 | 5.17µM* | 4.61µM* | ? | -0.7% | -29.3% | 3.66µM*
O=C(CNS(=O)(=O)c1ccc(Br)cc1)N1CCOCC1 | 3.1% | 19.1% | -2.2% | 1.4% | -1.3% | -7.0%
COc1cc(CC(=O)NC2CCCc3ccccc32)cc(OC)c1OC (stereo unspecified) | 4.7% | ? | 0.7% | -1.5% | 3.7% | ?
C[C@@H]1CN([C@@H](C)CO)C(=O)c2cc(NC(=O)CCC(F)(F)F)ccc2O[C@H]1CN(C)Cc1ccc(Cl)c(Cl)c1 | 23.1µM* | ? | ? | -84.8% | 12.6µM* | 20.6µM*
O=C(NC(=S)Nc1ccc(NC(=O)c2ccccc2)cc1)c1ccc(F)cc1 | -16.1% | 0.7% | ? | -1.3% | -7.0% | 6.8%
Cc1ccc(N(C(=O)CNC(=O)c2ccco2)C(C(=O)NC2CCCCC2)c2ccncc2)c(C)c1 (stereo unspecified) | 0.4% | 8.6% | 0.9% | -27.4% | 10.4% | 2.4%
Nc1c(C(=O)Nc2nc3ccccc3s2)sc2nc(-c3cccs3)ccc12 | 18.4µM* | 20.6µM* | ? | 6.31µM* | 208.0% | 11.6µM*
SMILES | HT1080 IDH1KD tx | TDP1 cell noCPT | HT1080NT lethal | HepG2 tox | TGFb SMAD3 inh | TDP1 cell CPT
CCOC(=O)C(=O)N(C)c1c(CC)nc2c(OCc3ccc(OC(F)F)cc3)cccn12 | 10.5% | -46.2% | 8.9% | 2.2% | 7.8% | ?
Cc1cc(C)n(-c2cc(N3CCN(C(=O)c4cccc(Br)c4)CC3)ccc2[N+](=O)[O-])n1 | -13.7% | 20.6µM* | -3.4% | -15.0% | ? | ?
Cc1ccc(NC(=O)c2cc(S(=O)(=O)NCCC3=CCCCC3)ccc2F)cc1F | ? | 16.4µM* | ? | -81.6% | ? | ?
O=C(NOCc1cscn1)Nc1ccccc1 | 6.6% | 2.8% | -1.7% | -16.1% | -14.4% | -28.9%
Cn1c(SCC2CCCO2)nnc1C1CCN(Cc2ccccc2O)CC1 (stereo unspecified) | nt | -4.8% | nt | nt | nt | 8.8%[9.04 µM]
CC(C)c1ccc(NC(=O)NC2(C(=O)NCc3cccnc3)CCCCC2)cc1 | -6.5% | -5.4% | -12.0% | -15.8% | 5.2% | -1.1%
